The supplement of paper PMC7695840
Structures can show the parent of a compound that is named as a salt.

Assays:
[1] = tested on: Staphylococcus aureus MW2 delta-mecA (mecA-); test: normalized GFP fluorescence (growth of mecA- strain) (fraction of control range); higher = more growth of mecA- strain; settings: compound concentration: 150 uM; cefoxitin: subinhibitory; fluorescent label: GFP
In short: (§1)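 Two pre-induced S. aureus MW2 strains, one with the gene labeled by DsRed and one lacking it labeled by GFP, were mixed 1:1 in LB with a subinhibitory antibiotic dose set daily. The mix went at 5 µL/well onto 150 μM compound (1.5% DMSO) in 1536-well plates, single replicate, and grew unshaken 20 h at 37 °C, 90% humidity. DsRed (540/590) and GFP (485/520) values were scaled per plate between single-strain control medians, and plates with high untreated ratios or rows with DsRed/GFP >10 were left out.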

[2] = tested on: Staphylococcus aureus MW2 (mecA+); test: normalized DsRed fluorescence (growth of mecA+ strain) (fraction of control range); higher = more growth of mecA+ strain; settings: compound concentration: 150 uM; cefoxitin: subinhibitory; fluorescent label: DsRed
In short: as §1

| SMILES | normalized GFP fluorescence [1] | normalized DsRed fluorescence [2] |
| --- | --- | --- |
| O=[N+]([O-])O[C@H]1CO[C@H]2[C@@H]1OC[C@H]2O[N+](=O)[O-] | 0.915 | 0.65 |
| COC(=O)C(c1ccccc1)C1CCCCN1 (stereo not given) | 0.277 | 0.737 |
| CCC1(c2cccc(O)c2)CCCCN(C)C1 (stereo not given) [Meptazinol HCl] | 0.168 | 0.815 |
| C[C@@H]1[C@H](O)[C@@H](C)/C=C/C=C/CC/C=C/C=C/C=C/C=C/[C@H](O[C@H]2O[C@@H](C)[C@H](O)[C@@H](N)[C@H]2O)C[C@@H]2O[C@](O)(C[C@@H](O)[C@H](O)CC[C@@H](O)C[C@@H](O)C[C@@H](O)CC(=O)O[C@H]1C)C[C@H](O)[C@H]2C(=O)O [Nystatin (Fungicidin)] | 0.00493 | 0.585 |
| NCC1(CC(=O)O)CCCCC1 | 0.647 | 0.674 |
| NC(=O)CN1CCCC1=O | 0.168 | 0.628 |
| O=c1[nH]c2ccccc2n1CCCN1CCC(n2c(=O)[nH]c3cc(Cl)ccc32)CC1 [Domperidone (Motilium)] | 0.0985 | 0.927 |
| C[N+]1(C)CCCC(OC(=O)C(O)(c2ccccc2)c2ccccc2)C1 (stereo not given) | 0.765 | 0.852 |
| N.N.[Cl][Pt][Cl] | 0.807 | 0.697 |
| CC(O)CN1CCN(CC(=O)[O-])CCN(CC(=O)[O-])CCN(CC(=O)[O-])CC1.[Gd+3] (stereo not given) | 0.58 | 0.515 |
| CNCC(=O)c1ccc(O)c(O)c1 [Adrenalone HCl] | 0.708 | 0.797 |
| CC[C@H]1CN2CCc3cc(OC)c(OC)cc3[C@@H]2C[C@@H]1C[C@H]1NCCc2cc(OC)c(OC)cc21 | 0.439 | 0.948 |
| CC(Cc1ccc(O)cc1)NCC(O)c1cc(O)cc(O)c1 (stereo not given) | 0.322 | 0.737 |
| CNC(C)[C@H](O)c1ccccc1 (stereo not given in full) | 0.353 | 0.809 |
| NCCCNCCSP(=O)(O)O | 0.429 | 0.76 |
| CC(NC(C)(C)C)C(=O)c1cccc(Cl)c1 (stereo not given) [Amfebutamone (Bupropion)] | 0.395 | 0.602 |
| c1ccc2c(c1)Nc1ccccc1S2 | 0.132 | 0.671 |
| CN1C[C@H](C(=O)N[C@]2(C)O[C@@]3(O)[C@@H]4CCCN4C(=O)[C@H](Cc4ccccc4)N3C2=O)C=C2c3cccc4[nH]cc(c34)C[C@H]21 | 0.435 | 1.11 |

| SMILES | normalized GFP fluorescence [1] | normalized DsRed fluorescence [2] |
| --- | --- | --- |
| N[C@@H]1C[C@H]1c1ccccc1.N[C@H]1C[C@@H]1c1ccccc1 | 0.546 | 0.701 |
| O=[N+]([O-])O[C@@H]1CO[C@H]2[C@@H]1OC[C@@H]2O | 0.742 | 1.13 |
| CNC(=O)Oc1ccc2c(c1)[C@]1(C)CCN(C)[C@@H]1N2C | 0.574 | 0.687 |
| CC(=O)O[C@H]1C[C@H](O[C@H]2[C@@H](O)C[C@H](O[C@H]3[C@@H](O)C[C@H](O[C@H]4CC[C@@]5(C)[C@H](CC[C@@H]6[C@@H]5C[C@@H](O)[C@]5(C)[C@@H](C7=CC(=O)OC7)CC[C@]65O)C4)O[C@@H]3C)O[C@@H]2C)O[C@H](C)[C@H]1O[C@@H]1O[C@H](CO)[C@@H](O)[C@H](O)[C@H]1O | 0.391 | 0.766 |
| COc1cc2c(c(OC)c1OC)-c1ccc(OC)c(=O)cc1[C@@H](NC(C)=O)CC2 | 0.0184 | 0.897 |
| C[C@]12CC[C@H]3[C@@H](CC[C@@]45O[C@@H]4C(O)=C(C#N)C[C@]35C)[C@@H]1CC[C@@H]2O | 0.134 | 1.06 |
| C[C@@H]1CC[C@H]2[C@@H](C)C(=O)O[C@@H]3O[C@@]4(C)CC[C@@H]1[C@]32OO4 [Artemisinin] | 0.505 | 0.66 |
| CC(=O)OC1CN2CCC1CC2 (stereo not given) | 0.565 | 0.665 |
| O=C(O)CCCc1ccc(N(CCCl)CCCl)cc1 | 0.418 | 1.38 |
| CNCC(O)c1ccc(O)cc1 (stereo not given) [Synephrine (Oxedrine)] | 0.516 | 0.777 |
| C=C/C=C\CC1=C(C)[C@@H](OC(=O)[C@@H]2[C@@H](/C=C(\C)C(=O)OC)C2(C)C)CC1=O.C=C/C=C\CC1=C(C)[C@@H](OC(=O)[C@@H]2[C@@H](C=C(C)C)C2(C)C)CC1=O | 0.39 | 0.442 |
| O=C1CN=C(c2ccccc2Cl)c2cc([N+](=O)[O-])ccc2N1 | 0.145 | 1.02 |
| O=C1CC[C@@]2(O)[C@H]3Cc4ccc(O)c5c4[C@@]2(CCN3CC2CC2)[C@H]1O5 | 0.283 | 0.86 |
| CC(=O)O[C@H]1C[C@@H]2CC[C@@H]3[C@H](CC[C@@]4(C)[C@H]3C[C@H]([N+]3(C)CCCCC3)[C@@H]4OC(C)=O)[C@@]2(C)C[C@@H]1[N+]1(C)CCCCC1 [Pancuronium (Pavulon)] | 0.324 | 0.578 |
| COc1ccc2c(c1)[C@]13CCCC[C@@H]1[C@H](C2)N(C)CC3 | 0.241 | 1.04 |
| CCC(=O)O[C@H]1CC[C@H]2[C@@H]3CCC4=CC(=O)CC[C@]4(C)[C@H]3CC[C@]12C | 0.154 | 0.364 |
| CC(O)(CS(=O)(=O)c1ccc(F)cc1)C(=O)Nc1ccc(C#N)c(C(F)(F)F)c1 (stereo not given) [Bicalutamide (Casodex)] | 0.0167 | 0.707 |
